Records with an inconclusive call do not appear. Activity calls are given as the source filed them. Unless noted, the call rests on the fitted dose curve; in most records, active means well fitted curve in the direction sought with a large enough effect in the repeat runs; inconclusive means weak or mixed curves; inactive means no such curve, though single readings can be large; an effect the other way counts as inactive or inconclusive.
How the values were obtained:
[1] = qHTS assay to identify small molecule agonists of the NFkB signaling pathway - cell viability counter screen (AID 1159515; calls by dose curve; further: series mostly up to about 61 µM; on the % scale 0 is the no-effect control and ±100 the full control effect; nearly all actives have a fitted effect of over 55% in size)
Method in brief: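 5 hr compound treatment of NFkB-bla ME-180 cells (2,000/well, seeded overnight beforehand), followed by reporter substrate for 1.5 hr. CellTiter-Glo added afterward; luminescence after 30 min RT.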

[2] = qHTS assay to identify small molecule agonists of the endoplasmic reticulum stress response signaling pathway (AID 1159516; active means well fitted activation curve with a large enough effect in the signal ratio in the repeat runs, not every such curve was filed as active; the % refers to the signal ratio; further: on the % scale 0 is the no-effect control and ±100 the full control effect)
Method in brief: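 Reporter HeLa cells (ESRE-beta-lactamase) underwent 5 hr compound incubation at 37 C and 5% CO2 in quantitative HTS format. Detection followed 2 hr of FRET substrate loading at room temperature.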

[3] = qHTS assay to identify small molecule agonists of the endoplasmic reticulum stress response signaling pathway - cell viability counter screen (AID 1159517; calls by dose curve;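 further: HeLa cells carrying an ER stress response element beta-lactamase reporter; series mostly up to about 61 µM; on the % scale 0 is the no-effect control and ±100 the full control effect; nearly all actives have a fitted effect of over 50% in size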)
Method in brief: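 ESRE-bla HeLa cells, 1,500 per well, seeded overnight then treated with compounds for 5 hr at 37 C. After the beta-lactamase read, viability in the same wells is measured by CellTiter-Glo luminescence after 30 min at room temperature.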

[4] = qHTS assay to identify small molecule antagonists of the retinoid-related orphan receptor gamma (ROR-gamma) signaling pathway - cell viability counter screen (AID 1159520); further: on the % scale 0 is the no-effect control and ±100 the full control effect; nearly all actives have a fitted effect of over 50% in size
Method in brief: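 Tet-on ROR gamma CHO cells were given compounds for 2 hr, then doxycycline hyclate at 1 uM final, and incubated 16 hr at 37 C. Viability was measured as ATP content by CellTiter-Glo luminescence.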

[5] = molecular target: Nuclear receptor ROR-gamma (Homo sapiens) (UniProt P51449); assay: qHTS assay to identify small molecule antagonists of the retinoid-related orphan receptor gamma (ROR-gamma) signaling pathway (AID 1159521; further: nearly all actives have a fitted effect of over 50% in size; further: potency means the concentration at half of the fitted maximal effect)
Method in brief: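 RORγ antagonism is scored from reduced reporter luminescence in Tet-on CHO cells. Induction used 1 uM final doxycycline hyclate for 16 h at 37 C, following a 2 h compound exposure.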

[6] = qHTS assay to identify small molecule agonists of the AP-1 signaling pathway - cell viability counter screen (AID 1159525; calls by dose curve; further: nearly all actives have a fitted effect of over 55% in size)
Method in brief: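 AP-1-bla ME-180 cells in Opti-MEM with 0.5% dialyzed FBS, compound exposure 5 h at 37 C in 15-point titration. Viability read in the same wells as ATP content by CellTiter-Glo luminescence, normalised to tetra-n-octylammonium bromide and DMSO controls.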

[7] = molecular target: Retinoic acid receptor RXR-alpha (Homo sapiens) (UniProt P19793); assay: qHTS assay to identify small molecule agonists of the RXR signaling pathway (AID 1159527; calls by dose curve; further: on the % scale 0 is the no-effect control and ±100 the full control effect; nearly all actives have a fitted effect of over 35% in size)
Retinoic acid receptor RXR-alpha (Homo sapiens), sequence (P19793 whole entry, looked up): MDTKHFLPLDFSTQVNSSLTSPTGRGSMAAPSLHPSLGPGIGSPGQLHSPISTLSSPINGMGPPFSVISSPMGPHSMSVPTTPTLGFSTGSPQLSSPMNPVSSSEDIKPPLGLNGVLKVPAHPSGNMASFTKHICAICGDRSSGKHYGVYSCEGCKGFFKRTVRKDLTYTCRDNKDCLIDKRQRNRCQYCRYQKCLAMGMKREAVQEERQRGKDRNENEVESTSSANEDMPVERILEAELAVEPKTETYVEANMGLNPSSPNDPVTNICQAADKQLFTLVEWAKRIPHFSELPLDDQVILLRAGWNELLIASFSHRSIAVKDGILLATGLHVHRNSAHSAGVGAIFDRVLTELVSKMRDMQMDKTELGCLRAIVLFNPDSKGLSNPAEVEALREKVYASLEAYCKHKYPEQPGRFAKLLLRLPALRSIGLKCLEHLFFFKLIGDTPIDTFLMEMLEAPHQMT
Method in brief: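 qHTS of the Tox21 10K library in GeneBLAzer RXR-alpha HEK 293T cells carrying a beta-lactamase reporter […]; 16 hr treatment, 9-cis retinoic acid as agonist control, FRET read-out.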

[8] = qHTS assay to identify small molecule agonists of the RXR signaling pathway - cell viability counter screen (AID 1159529); further: series mostly up to about 77 µM; on the % scale 0 is the no-effect control and ±100 the full control effect; nearly all actives have a fitted effect of over 50% in size
Method in brief: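 Cell viability is measured by CellTiter-Glo luminescence, 30 min at room temperature, in wells already read for beta-lactamase. Engineered HEK 293T cells (RXR-alpha-UAS-bla) are dosed 16 hr at 37 C. Tetraoctyl ammonium bromide serves as positive control.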

[9] = qHTS assay to identify small molecule antagonists of the retinoid acid receptor (RAR) signaling pathway - cell viability counter screen (AID 1159551); further: on the % scale 0 is the no-effect control and ±100 the full control effect; nearly all actives have a fitted effect of over 35% in size
Method in brief: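 Seed C3RL4 cells; next day add compound, then retinol to 1 uM final; incubate 6 h at 37 C; add CellTiter-Glo; read luminescence after 30 min at RT.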

[10] = molecular target: Luciferin 4-monooxygenase (Photinus pyralis) (UniProt P08659); assay: qHTS assay to identify small molecule inhibitors of firefly luciferase (AID 1224835); further: nearly all actives have a fitted effect of over 25% in size; further: potency means the concentration at half of the fitted maximal effect
Luciferin 4-monooxygenase (Photinus pyralis), sequence (P08659 whole entry, looked up): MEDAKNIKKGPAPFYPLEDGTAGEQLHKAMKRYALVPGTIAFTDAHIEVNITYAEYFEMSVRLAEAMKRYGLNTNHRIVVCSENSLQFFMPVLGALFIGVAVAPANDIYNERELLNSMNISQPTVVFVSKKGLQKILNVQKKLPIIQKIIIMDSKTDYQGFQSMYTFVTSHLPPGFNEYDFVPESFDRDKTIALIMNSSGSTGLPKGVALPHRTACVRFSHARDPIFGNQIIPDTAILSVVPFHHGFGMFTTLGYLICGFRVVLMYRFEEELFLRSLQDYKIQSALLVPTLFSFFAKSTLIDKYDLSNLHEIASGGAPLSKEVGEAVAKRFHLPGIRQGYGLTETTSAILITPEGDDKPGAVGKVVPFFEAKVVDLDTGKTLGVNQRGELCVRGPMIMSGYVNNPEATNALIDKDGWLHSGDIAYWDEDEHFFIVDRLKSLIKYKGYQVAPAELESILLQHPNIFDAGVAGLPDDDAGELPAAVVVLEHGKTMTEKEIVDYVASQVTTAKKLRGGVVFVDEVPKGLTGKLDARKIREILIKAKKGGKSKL
Method in brief: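 Biochemical qHTS: compounds run as interplate titrations against purified firefly enzyme, with D-luciferin and ATP each at its KM concentration. Light output recorded by CCD imaging.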

[11] = qHTS assay to identify small molecule agonists of the constitutive androstane receptor (CAR) signaling pathway - cell viability counter screen (AID 1224836); further: series mostly up to about 92 µM; on the % scale 0 is the no-effect control and ±100 the full control effect; nearly all actives have a fitted effect of over 45% in size
Method in brief: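 Counter screen multiplexed with the CAR reporter readout: HepG2 cells co-transfected with hCAR and the CYP2B6-2.2kb construct receive a 15-concentration compound series and 0.75 uM PK11195 (final), then CellTiter-Fluor fluorescence is read after 23 h.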

[12] = qHTS assay to identify small molecule agonists of the retinoic acid receptor (RAR) signaling pathway (AID 1159553); further: on the % scale 0 is the no-effect control and ±100 the full control effect
Method in brief: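 Activation of retinol signaling was monitored via a RARE luciferase reporter in C3RL4 cells. After 6 hr compound treatment at 37 C, detection reagent was added for 30 min at room temperature before luminescence reading.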

[13] = qHTS assay to identify small molecule antagonists of the estrogen related receptor (ERR) signaling pathway - cell viability counter screen (AID 1224818);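 further: series mostly up to about 46 µM; viability measured after 17.5 h of compound exposure; on the % scale 0 is the no-effect control and ±100 the full control effect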
Method in brief: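 In the same ERR cell assay, compound-treated wells (17.5 h, 37 C) were multiplexed with a fluorogenic viability reagent, CellTiter-Fluor, read after 30 min to flag cytotoxic substances.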

[14] = qHTS assay to identify small molecule antagonists of the estrogen related receptor (ERR) signaling pathway (AID 1224819)
Method in brief: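 qHTS in ERR cells, 2,000/well, 1536 format. Cpd (DMSO) added after 6 h settle, 18 h 37 C. One-Glo luminescence, 30 min RT.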

[15] = qHTS assay to identify small molecule agonists of the estrogen related receptor (ERR) signaling pathway (AID 1224820); further: on the % scale 0 is the no-effect control and ±100 the full control effect
Method in brief: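 Cells: ERR line from NTP, 2,000/well. Pre-incubation 6 h, 37 C/5% CO2. Compound (DMSO) pin transfer, 18 h 37 C. One-Glo, 30 min RT, luminescence.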

[16] = tested on: estrogen-related receptor alpha (ERRalpha) with PGC-1alpha coactivator, human; assay: qHTS assay to identify small molecule antagonists of the estrogen related receptor signaling pathway with the pleiotropic PPARgamma coactivator (PGC) (AID 1224821; calls by dose curve)
Method in brief: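 Luminescent read-out (One-Glo, 30 min at room temperature) following 18 h treatment of PGC/ERR cells at 37 C with compounds delivered in DMSO. Cells had settled 6 h at 37 C/5% CO2 before dosing.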

[17] = qHTS assay to identify small molecule agonists of the estrogen related receptor signaling pathway with the pleiotropic PPARgamma coactivator (PGC) (AID 1224823); further: on the % scale 0 is the no-effect control and ±100 the full control effect
Method in brief: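 Steps: plate PGC/ERR cells at 2,000 cells/well; incubate 6 h, 37 C/5% CO2; pin-transfer compounds (DMSO); incubate 18 h, 37 C; add One-Glo; 30 min RT; read luminescence.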

[18] = qHTS assay to identify small molecule antagonists of the estrogen related receptor (ERR) signaling pathway from Tox21 library - cell viability counter screen (AID 1224834); further: on the % scale 0 is the no-effect control and ±100 the full control effect; nearly all actives have a fitted effect of over 30% in size
Method in brief: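 CellTiter-Fluor fluorescence measured; ERR cells; 17.5 h compound incubation at 37 C; 30 min reagent step.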

[19] = qHTS assay to identify small molecule agonists of the AP-1 signaling pathway (AID 1159526; calls by dose curve; further: on the % scale 0 is the no-effect control and ±100 the full control effect)
[20] = qHTS assay to identify small molecule antagonists of the retinoic acid receptor (RAR) signaling pathway (AID 1159552)
Method in brief: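 Quantitative HTS in C3RL4 RARE-luciferase reporter cells. Compounds were added with 1 uM (final) retinol; luminescence was read after 6 hr.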

C=C(C)C(=O)OC(C)C
inactive: Potency [1] | Potency [2] | outcome [3] | Potency [4] | Potency [5] | Potency [6] | Potency [7] | Potency [8] | Potency [9] | Potency [10] | Potency [11]

CN1CCC(=C2c3ccccc3C=Cc3ccccc32)CC1
inactive: Potency [1] | Potency [2] | outcome [3] | Potency [4] | Potency [5] | Potency [6] | Potency [7] | Potency [8] | Potency [9] | Potency [12] | outcome [13] | outcome [14] | outcome [15] | outcome [16] | outcome [17] | Potency [18] | Potency [10] | Potency [11]

CCCCCCCCCCCCCCCCCBr
inactive: Potency [1] | Potency [2] | outcome [3] | activity, negative = cytotoxicity [4] 2.1% [at 19 µM] | activity change, negative = inhibition [5] 24.8% [at 19 µM] | viability change, negative = cytotoxic [6] 0.953% [at 15.8 µM] | activation [7] -0.344% [at 15.8 µM] | activity change, negative = cytotoxicity [8] -2.08% [at 15.8 µM] | activity change, negative = cytotoxicity [9] 0.698% [at 19 µM] | viability change, negative = cytotoxic [18] -2.8% [at 19 µM] | activity change, negative = inhibition [10] 3.44% [at 23.6 µM]

CCCCOCCOCCOCCOCCO
inactive: Potency [1] | Potency [2] | outcome [3] | Potency [4] | Potency [5] | Potency [6] | Potency [19] | Potency [9] | Potency [10] | Potency [11]

CNS(=O)(=O)Cc1ccc2[nH]cc(CCN(C)C)c2c1
inactive: Potency [1] | Potency [2] | outcome [3] | Potency [4] | Potency [5] | Potency [6] | Potency [7] | Potency [8] | Potency [9] | Potency [10] | Potency [11]

Nc1cnn([C@@H]2O[C@H](CO)[C@@H](O)[C@H]2O)c(=O)n1
inactive: Potency [1] | Potency [2] | outcome [3] | Potency [4] | Potency [6] | Potency [19] | Potency [20] | Potency [12] | Potency [10] | Potency [11]
active: Potency [5] 21.7 µM

COc1ccccc1OC(=O)Oc1ccccc1OC
inactive: Potency [1] | Potency [2] | outcome [3] | Potency [4] | Potency [5] | Potency [6] | Potency [19] | Potency [18] | Potency [10] | Potency [11]

COc1ccc(OC)c(OC)c1
inactive: Potency [1] | Potency [2] | outcome [3] | Potency [4] | Potency [5] | Potency [6] | Potency [19] | Potency [18] | Potency [10] | Potency [11]

CCOC(=O)CC(=O)c1cc(F)c(Cl)nc1Cl
inactive: Potency [1] | Potency [2] | outcome [3] | Potency [4] | Potency [5] | Potency [6] | Potency [7] | Potency [8] | Potency [9] | Potency [20] | Potency [12] | Potency [11]
active: Potency [10] 40.9 µM

CN1CCC[C@@H]1c1cccnc1
inactive: Potency [1] | Potency [2] | outcome [3] | Potency [4] | Potency [5] | Potency [6] | Potency [7] | Potency [8] | Potency [18] | Potency [10] | Potency [11]

S=C(S)NCCNC(=S)S
inactive: Potency [1] | Potency [2] | outcome [3] | Potency [4] | Potency [5] | Potency [6] | Potency [7] | Potency [8] | Potency [9] | Potency [18] | Potency [10] | Potency [11]

CCOC(=O)C1=C(C)NC(C)=C(C(=O)OC)C1c1cccc([N+](=O)[O-])c1 (stereo not drawn)
inactive: Potency [1] | Potency [2] | outcome [3] | Potency [4] | Potency [5] | Potency [6] | Potency [19] | Potency [20] | Potency [12] | outcome [13] | Potency [10] | Potency [11]

CCCCCCCCCCCCCCCBr
inactive: Potency [1] | Potency [2] | outcome [3] | Potency [4] | Potency [5] | Potency [6] | Potency [7] | Potency [8] | Potency [9] | Potency [20] | Potency [12] | Potency [18] | Potency [10] | Potency [11]

C=C(C)C(=O)OCCOc1ccccc1
active: Potency [10] 35.6 µM
inactive: Potency [1] | Potency [2] | outcome [3] | Potency [4] | Potency [5] | Potency [6] | Potency [7] | Potency [8] | Potency [9] | Potency [20] | Potency [18] | Potency [11]

CC(C)NCC(O)c1cc(O)cc(O)c1 (stereo not drawn)
inactive: Potency [1] | Potency [2] | outcome [3] | Potency [4] | Potency [5] | Potency [6] | Potency [7] | Potency [8] | Potency [9] | Potency [20] | Potency [12] | outcome [13] | outcome [14] | outcome [15] | outcome [16] | outcome [17] | Potency [18] | Potency [10] | Potency [11]

Cc1cc(NC(=O)C(=O)O)cc(C)c1Oc1ccc(O)c2c1CCC2
inactive: Potency [1] | Potency [2] | outcome [3] | Potency [4] | Potency [5] | Potency [6] | Potency [19] | Potency [9] | Potency [18] | Potency [11]
active: Potency [10] 35.6 µM

CC(=O)SCc1ccco1
inactive: Potency [1] | Potency [2] | outcome [3] | Potency [4] | Potency [5] | Potency [6] | Potency [7] | Potency [8] | Potency [10] | Potency [11]

CN1CCC(=C2c3ccccc3CCc3sccc32)CC1
inactive: Potency [1] | Potency [2] | outcome [3] | Potency [4] | Potency [5] | Potency [6] | Potency [7] | Potency [9] | Potency [10] | Potency [11]

CCCCc1cc2ccccc2c(OCCN(C)C)n1
inactive: Potency [1] | Potency [2] | outcome [3] | Potency [4] | Potency [5] | Potency [6] | Potency [7] | Potency [9] | Potency [12] | Potency [18] | Potency [10]
